Results taken from PubChem BioAssay AID431 (Sanford-Burnham Center for Chemical Genomics, 2006).
The campaign covered roughly 63,000 compounds. About 1,100 (1.7%) were called active. Shown is part of a subset that was picked to be rich in actives. Potency and affinity values are given separately. A number with no mark means an inactive call.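 The calls were made as follows: active = compounds whose percent cytotoxicity in the single-dose primary screen, scaled between solvent and toxic-drug controls, exceeds 50; inactive = the rest.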

assay: viability loss of HPDE-C7K cells – cell-based, fluorescence, HTS, primary screen (AID 431); conditions: HPDE-C7K KRASV12 cells, Alamar Blue viability, 48 h; at 10 µM; stronger effect = higher value;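 also: 0% = DMSO solvent wells and 100% = doxorubicin-treated wells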

| SMILES | cytotoxicity |
| --- | --- |
| CCCCOc1ccc(C(=O)N2CCC(C)CC2)cc1 | -4.4% |
| CCCCOC(=O)Cn1c(=O)oc2ccc(C)cc21 | 5.8% |
| CN1CC2(Cc3c1ccc1ccccc31)C(=O)OC(C)(C)OC2=O | 64.4% (active) |
| O=C(Nc1c(C(=O)NCc2ccco2)cnn1-c1ccccc1)c1cccc(F)c1 | 7.2% |
| CCCCOC(=O)c1ccc(NC(=O)c2ccoc2C)cc1 | 5% |
| Fc1cc2ncn(Cc3ccccc3)c2cc1F | -20.3% |
| C=CCn1c(SCc2csc(C)n2)nc2sc3c(c2c1=O)CCCCC3 | 2.5% |
| Cc1nc(N)sc1-c1csc(Nc2ccccc2)n1 | 49% |
| Oc1ccc(CNc2ccc(F)cc2)c2cccnc12 | 53.3% (active) |
| O=C(c1cccc(Cl)c1)N1CCN(c2ccccn2)CC1 | -21.5% |
| CCOc1ccc(C2=Nn3c(nnc3-c3ccccc3OC)SC2)cc1 | 66.6% (active) |
| CCCN(CCC)S(=O)(=O)c1ccc(C(=O)Nc2nnc(-c3cc(OC)cc(OC)c3)o2)cc1 | 52.7% (active) |
| OC(CN1CCN(c2cccc(C(F)(F)F)c2)CC1)c1c[nH]c2ccccc12 (stereo not drawn) | 30.5% |
| O=C(/C=C/N1CCOCC1)c1coc2ccccc12 | -4.5% |
| COc1ccc(C(C)=O)c2c(O)cccc12 | 12.2% |
| c1ccc(-c2ccc(-n3ccnc3)cc2)cc1 | 2.4% |
| COc1ccc(-n2c(SCC(=O)c3c(N)n(C)c(=O)n(C)c3=O)nc3ccccc32)cc1 | 7.4% |
| COc1cccc(CN(C)CC(=O)NC(=O)NCc2ccco2)c1 | -9.5% |
| CCOC(=O)Nc1ccc2c(c1)N(C(=O)CCN(C)C)c1ccccc1S2 | 15% |
| N#Cc1nc(-c2ccc(OCc3ccccc3)cc2)oc1NCCN1CCOCC1 | 12.8% |
| N#CC1=C2SCN(c3ccccc3)CN2C(=O)CC1c1cccs1 (stereo not drawn) | 2.6% |
| CCN(CC)c1ccc(NC(=O)C2CCCN(S(=O)(=O)c3cccnc3)C2)c(C)c1 (stereo not drawn) | -9.5% |
| CN(C)C=C1C(=O)c2ccccc2C1=O | 48% |
| Cn1nnnc1SCC(=O)N1CCN(c2cccc(Cl)c2)CC1 | 14.5% |

| SMILES | cytotoxicity |
| --- | --- |
| C=CCn1c(NC(=O)c2ccccc2)c(C#N)c2nc3ccccc3nc21 | 65.2% (active) |
| C=CCOc1nc2c(c(=O)n(C)c(=O)n2C)n1Cc1ccc(Cl)cc1 | 64.6% (active) |
| CCSc1nnc(NC(=O)c2ccc(C)o2)s1 | -3.8% |
| Cc1cccc(-n2ncc3c(NCc4ccco4)ncnc32)c1 | 69.2% (active) |
| COc1ccc(CCNc2c(C)c(C)nc3ncnn23)cc1 | 33.4% |
| COc1ccc2[nH]c(C(=O)O)c(CCC(=O)O)c2c1 | 1.5% |
| CC[C@H](C)C(=O)O[C@H]1C[C@@H](C)C=C2C=C[C@H](C)[C@H](CC[C@@H]3C[C@@H](O)CC(=O)O3)[C@H]21 | 55.1% (active) |
| COc1cccc(OC)c1C(=O)Nn1c(C2CCC2)nc2ccccc2c1=O | -10.3% |
| Cc1ccc(C)c(S(=O)(=O)NCc2cccnc2)c1 | 52% (active) |
| O=S(=O)(Nc1ccc(-c2cn3ccsc3n2)cc1)c1ccc2c(c1)OCCO2 | 53.9% (active) |
| COc1cc(C2Nc3cccc4cccc(c34)N2)ccc1OC(C)=O | 50.8% (active) |
| N#Cc1c2c(c(=S)n(-c3ccccc3)c1N)CCCC2 | 0.5% |
| COc1ccc(CCNC(=O)CC2Nc3cc(C)c(C)cc3NC2=O)cc1OC (stereo not drawn) | 0% |
| COc1cccc(NC(=O)Cn2nnc(-c3ccccc3N)n2)c1 | 6.3% |
| Cc1cc2c(cc(C(=O)OCC(=O)NCc3cccs3)n2C(C)C)o1 | 59.5% (active) |
| Cc1ccc(Cl)cc1NC(=O)c1ocnc1C | 0.3% |
| COc1cc2[nH]c(=O)n(CCCCCC(=O)N3CCN(c4ccccc4)CC3)c(=O)c2cc1OC | 15.8% |
| Cc1cccc(OCCCc2c(C)n[nH]c2C)c1 | 12.8% |
| CC(CN1CCOCC1)OC(=O)c1ccc2c(c1)OCCO2 (stereo not drawn) | 9.2% |
| O=C(Nc1ccccc1)NC1(C(=O)NCCCN2CCOCC2)CCCCC1 | 0.6% |
| CCCCN(CC)S(=O)(=O)c1ccc(C(=O)Nc2nnc(COC)o2)cc1 | 3.4% |
| CCOC(=O)c1c(-c2ccsc2)csc1N | -5.8% |
| COc1ccccc1-n1c(=O)oc2ccc(Cl)cc2c1=O | 53.6% (active) |
| O=C1c2ccccc2-c2onc3ccc(NCCCn4ccnc4)c1c23 | 27.5% |

| SMILES | cytotoxicity |
| --- | --- |
| Cc1ccc(NC(=O)CC2Nc3ccccc3NC2=O)cc1Cl (stereo not drawn) | 51.6% (active) |
| O=C(Nc1cccnc1)C1CCCN(S(=O)(=O)c2cccc3nsnc23)C1 (stereo not drawn) | -2.5% |
| N#Cc1cccc(C(c2nnnn2CCc2ccccc2)N2CCN(C3CCCCC3)CC2)c1 (stereo not drawn) | 7.9% |
| N=c1n(CCN2CCCCC2)c2ccccc2n1CC(O)c1cccc(Br)c1 (stereo not drawn) | 59.4% (active) |
| CCCSCCCNC(=O)Cn1cc2c(n1)CCC(C)C2 (stereo not drawn) | 4.6% |
| COCCCN1C(=O)c2[nH]nc(-c3ccccc3O)c2C1c1cccc(Cl)c1 (stereo not drawn) | 18.6% |
| CCN(CC)CCN1C(=O)C(=O)/C(=C(/O)c2ccc(Cl)cc2)C1c1ccncc1 (stereo not drawn) | -16.4% |
| CN1CCN(c2ccc(NC(=O)c3ccccc3Br)cc2)CC1 | 2.5% |
| O=C(Nc1ccc(-c2nc3ccccc3o2)cc1)c1ccc2c(c1)OCO2 | 2% |
| CC(C)(C)OC(=O)N1CCC[C@H]1C(=O)NCC1CCC(C(=O)O)CC1 (stereo partly drawn) | 7.4% |
| Cc1ccccc1S(=O)(=O)Cc1ccc(C(=O)NCCN2CCN(Cc3ccccc3)CC2)o1 | 3.7% |
| CCOC(=O)CSC1=C(C#N)C(c2ccc(F)cc2)C(C(C)=O)=C(C)N1 (stereo not drawn) | -0.1% |
| S=c1[nH]c2ncccc2o1 | 21.2% |
| COc1cccc(C(=O)Nc2nnc(-c3ccc(F)cc3)o2)c1 | 10.3% |
| N#Cc1ccc(NC(=O)c2cc3cc4c5c(c3oc2=N)CCCN5CCC4)cc1 | 12.7% |
| CCN(CCCNC(=O)CCCn1c(=O)[nH]c2ccccc2c1=O)c1cccc(C)c1 | -2.5% |
| COc1ccccc1C(=O)Nc1nnc(-c2ccc(F)cc2)o1 | -1.2% |
| Cc1nc(Nc2ccncc2)c2oc3ccccc3c2n1 | -14.9% |
| O=C(Cn1nnc(-c2ccc3c(c2)OCO3)n1)NCc1ccco1 | -12.9% |
| COc1ccccc1NC(=O)C1=C(C)NC(SCC(=O)c2ccccc2)=C(C#N)C1c1ccco1 (stereo not drawn) | 27.2% |
| CCc1ccc(-c2nc(CN3CCC(C(=O)NCCN(CC)c4ccccc4)CC3)c(C)o2)cc1 | 39.2% |
| Cn1c(=O)c(=O)n(C)c2cc(S(=O)(=O)N3CCN(c4cccc(C(F)(F)F)c4)CC3)ccc21 | 80.1% (active) |
| c1ccc2c(c1)oc1c(Nc3ccc4c(c3)OCO4)ncnc12 | -23.6% |
| COCCn1c(SCC#N)nnc1-c1ccccc1O | -24.2% |

| SMILES | cytotoxicity |
| --- | --- |
| COc1ccc(-c2cnc(N)nc2-c2ccc(OC)cc2O)cc1 | -1.3% |
| COc1ccc(OC)c(NS(=O)(=O)c2ccc3c(c2)CCC(=O)N3)c1 | 3.2% |
| CCS(=O)(=O)c1nnnn1-c1ccccc1S(C)(=O)=O | 36.8% |
| COc1ccccc1CC(=O)N1CCN(c2cccc(C(F)(F)F)c2)CC1 | -1.7% |
| Cc1cccc(S(=O)(=O)C(C#N)c2nc3ccccc3nc2N2CC(C)OC(C)C2)c1 (stereo not drawn) | 7.7% |
| COc1ccc(-c2[nH]c(-c3ccc(F)cc3)nc2SCC(=O)NCc2ccco2)cc1OC | 6.3% |
| O=C1c2oc3ccccc3c(=O)c2C(c2cccc(Br)c2)N1Cc1ccco1 (stereo not drawn) | 5.4% |
| O=C(Cn1c(=O)oc2ccccc21)N1CCCCC1 | -21% |
| Cc1ccc2c(c1)[nH]c1c(N3CCN(Cc4ccc5c(c4)OCO5)CC3)ncnc12 | 9.5% |
| Nc1nc(-c2ccccc2Br)cs1 | 15.5% |
| COC(=O)c1sccc1NC(=O)CN1CCN(c2ccc(F)cc2)CC1 | 10.5% |
| CCOC(=O)Nc1cc(=O)c2ccccc2o1 | 38.2% |
| CCCc1cc(-c2[nH]ncc2-c2ccc(C(=O)OCC)o2)c(O)cc1O | 30.9% |
| CCCCOc1ccc(S(=O)(=O)Nc2cc(OC)ccc2OC)cc1 | 32.5% |
| N#C/C(C(N)=O)=c1/ccc2c(c1)N1C3=C(CCCC3)CC3CCCCC31N=2 (stereo not drawn) | 66.4% (active) |
| Cn1cc(S(=O)(=O)CC(=O)N2CCc3ccccc32)c2ccccc21 | 26.9% |
| COc1ccc(COC(=O)c2ccc(N3CCCC3=O)cc2)cc1F | 0.9% |
| CCCCn1nnnc1NCc1cccc(OC)c1OC | 12.8% |
| CCOC(=O)c1[nH]c(C)c(C(=O)Nc2ccc(Cl)cc2)c1C | 10.1% |
| Cc1ccc(O)c(CC(C)C)n1 | 5.8% |
| C=CCNC(=O)c1ccccc1NS(=O)(=O)c1ccc(SC)cc1 | 26.3% |
